{
  "source": "PubChem BioAssay AID2284172",
  "about": "(EPA ToxCast)",
  "biological_target": "rat Cav1.2 (L-type), conducted at France lab site, Cacna1a (gene 25398) (UniProt P54282)",
  "sequence (P54282 whole entry, looked up)": "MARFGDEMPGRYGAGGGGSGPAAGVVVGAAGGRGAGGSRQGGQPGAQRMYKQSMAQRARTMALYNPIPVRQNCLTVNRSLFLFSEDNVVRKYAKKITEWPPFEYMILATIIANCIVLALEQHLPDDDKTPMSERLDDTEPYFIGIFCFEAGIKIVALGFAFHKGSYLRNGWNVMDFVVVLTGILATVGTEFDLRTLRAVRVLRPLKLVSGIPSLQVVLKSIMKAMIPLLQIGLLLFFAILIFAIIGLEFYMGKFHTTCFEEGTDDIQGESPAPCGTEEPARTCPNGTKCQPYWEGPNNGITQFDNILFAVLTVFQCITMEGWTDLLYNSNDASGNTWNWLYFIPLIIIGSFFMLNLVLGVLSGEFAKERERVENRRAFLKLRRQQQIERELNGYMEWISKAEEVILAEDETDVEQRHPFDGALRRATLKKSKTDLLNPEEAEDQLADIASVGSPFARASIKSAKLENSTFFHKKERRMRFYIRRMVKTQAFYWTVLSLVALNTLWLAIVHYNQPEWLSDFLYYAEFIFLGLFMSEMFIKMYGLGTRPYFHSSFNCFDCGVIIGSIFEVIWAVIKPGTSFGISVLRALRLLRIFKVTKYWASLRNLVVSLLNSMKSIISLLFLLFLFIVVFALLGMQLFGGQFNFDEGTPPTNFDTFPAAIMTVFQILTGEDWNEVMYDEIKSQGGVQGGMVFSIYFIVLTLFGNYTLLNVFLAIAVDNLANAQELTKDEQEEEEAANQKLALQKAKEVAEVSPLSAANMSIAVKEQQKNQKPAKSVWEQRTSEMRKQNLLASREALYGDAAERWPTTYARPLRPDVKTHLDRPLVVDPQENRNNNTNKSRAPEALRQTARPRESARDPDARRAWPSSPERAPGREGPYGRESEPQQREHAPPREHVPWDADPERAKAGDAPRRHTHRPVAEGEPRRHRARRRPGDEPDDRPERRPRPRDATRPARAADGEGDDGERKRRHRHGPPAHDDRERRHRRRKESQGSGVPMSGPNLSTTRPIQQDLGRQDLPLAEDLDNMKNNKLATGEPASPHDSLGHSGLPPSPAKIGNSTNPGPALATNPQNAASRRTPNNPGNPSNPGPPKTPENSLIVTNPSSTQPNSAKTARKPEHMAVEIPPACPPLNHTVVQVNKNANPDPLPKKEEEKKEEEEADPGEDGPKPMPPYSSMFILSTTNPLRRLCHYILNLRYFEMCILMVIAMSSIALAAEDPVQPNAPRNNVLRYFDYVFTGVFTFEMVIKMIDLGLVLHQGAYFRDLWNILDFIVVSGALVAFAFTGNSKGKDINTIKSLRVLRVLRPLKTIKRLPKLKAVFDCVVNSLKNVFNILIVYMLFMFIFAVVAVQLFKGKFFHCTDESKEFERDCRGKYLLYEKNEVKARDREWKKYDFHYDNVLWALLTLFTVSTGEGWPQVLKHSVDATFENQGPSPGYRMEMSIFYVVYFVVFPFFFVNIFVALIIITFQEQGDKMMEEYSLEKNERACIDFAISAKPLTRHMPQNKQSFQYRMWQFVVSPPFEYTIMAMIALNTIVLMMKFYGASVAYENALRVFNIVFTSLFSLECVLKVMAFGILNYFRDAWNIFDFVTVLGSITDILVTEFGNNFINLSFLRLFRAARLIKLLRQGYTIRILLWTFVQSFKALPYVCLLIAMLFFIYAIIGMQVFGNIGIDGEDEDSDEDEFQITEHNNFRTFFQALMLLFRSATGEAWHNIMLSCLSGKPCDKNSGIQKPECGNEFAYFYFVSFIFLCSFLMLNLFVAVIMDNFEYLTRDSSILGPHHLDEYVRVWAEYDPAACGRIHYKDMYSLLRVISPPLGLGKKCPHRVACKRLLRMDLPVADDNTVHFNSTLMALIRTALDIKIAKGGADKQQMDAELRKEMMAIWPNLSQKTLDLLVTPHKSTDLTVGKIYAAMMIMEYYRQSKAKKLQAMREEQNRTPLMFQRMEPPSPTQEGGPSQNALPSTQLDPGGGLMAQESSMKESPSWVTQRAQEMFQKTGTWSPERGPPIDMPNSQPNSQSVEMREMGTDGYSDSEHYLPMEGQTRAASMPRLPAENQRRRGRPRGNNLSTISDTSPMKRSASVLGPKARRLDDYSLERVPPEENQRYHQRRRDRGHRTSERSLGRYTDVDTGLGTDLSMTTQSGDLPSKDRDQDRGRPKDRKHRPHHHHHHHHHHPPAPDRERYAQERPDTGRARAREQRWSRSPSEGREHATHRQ",
  "test": "ERF_FR_IC_rCACNA1C_Dihydropyridine: Eurofins (ERF) Calcium Ion Channel Binding (Dihydropyridine Site) LeadHunter Assay for rat Cav1.2 (L-type), conducted at France lab site",
  "procedure": "ERF_FR_IC_rCACNA1C_Dihydropyridine is a biochemical, single-readout assay that uses extracted gene-proteins in a cell-free assay. Measurements were taken 1.5 hour after chemical dosing in a 96-well plate. See Cav1.2 (L-type) Rat Calcium Ion Channel Binding (Dihydropyridine Site) Assay, Cerep.ERF_FR_IC_rCACNA1C_Dihydropyridine is an assay component calculated from the ERF_FR_IC_rCACNA1C_Dihydropyridine assay. It is designed to measure radioligand binding using a type of binding reporter as detected by scintillation counting with radiometry technology.Data from the assay component ERF_FR_IC_rCACNA1C_Dihydropyridine was analyzed at the assay endpoint, ERF_FR_IC_rCACNA1C_Dihydropyridine, in the positive analysis fitting direction relative to DMSO as the negative control and baseline of activity. Using a type of binding reporter, loss-of-signal activity can be used to understand changes in binding as they relate to gene CACNA1C. To generalize the intended target to other relatable targets, this assay endpoint is annotated to the ion channel intended target family, where the subfamily is voltage gated (Calcium).\nRat brain cells are incubated for 90 minutes at room temprature with [3H]nitrendipine (0.25 nM) ligand and Nitrendipine as control inhibitor. Test Sample Requirements: Minimum for 1) Screen: 60 ul of 10 mM stock -OR- 1 mg (pre-weighed) for 10 uM final testing. […]",
  "note": "Activity calls are given as the source filed them. The calls were made as follows: active = hit-call score of the fitted dose curve at least 0.9, where 1 is the maximum; inactive = score below 0.9.",
  "data": [
    {"smiles": "CCCCC[C@H](O)CC(=O)CCc1ccc(O)c(OC)c1", "values": [
      {"measurement": "outcome", "value": "inactive"}
    ]}
  ]
}
